Reference: PubChem BioAssay AID602296 (Broad Institute, 2012)
Out of some 2,000 compounds screened, about 190 (9.5%) were called active. Roughly 14% stayed inconclusive and do not appear here.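 Rule for the calls: active = fitted activation curve crossing 40% at a concentration no higher than the sample's top valid tested dose; inconclusive = flat fitted curve at 30% to 70% activation, or poor curve fit; inactive = signal decrease, flat curve within 30%, or the rest.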 A selection follows.

Assay: sustained heat shock response element induction – cell-based, mouse, luciferase, cherry-pick, dose, confirmation (AID 602296);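 note: test compounds applied by themselves with no MG132 co-treatment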
Conditions: NIH3T3-HGL HSF-1 response element luciferase, 48 h; series mostly up to 26 µM; activation: at the top concentration

activation, inactive:
CC12CCC(=O)N1C(C(=O)Nc1cccc3ccccc13)CS2 (configuration not stated) -1.65%
COc1ccc(CNCC(O)COc2ccc(C(C)(C)c3ccccc3)cc2)cc1 (configuration not stated) -44.6%
COc1ccc(Cl)cc1NC(=O)CCc1nc(-c2ccccc2F)no1 -32.6%
Cc1ccc(-c2ccc(=O)[nH]n2)cc1 6.96%
c1ccc(Cn2nnnc2C(c2cccs2)N2CCc3ccccc3C2)cc1 (configuration not stated) -61.7%
COc1ccc(N/C=C(\C=C\C#N)S(=O)(=O)c2ccccc2)cc1 2.06%
Cc1cccc(NC(=S)N(CCN(C)C)C(C)c2cccnc2)c1 (configuration not stated) -1.67%
COCCOC(=O)C1=C(C)NC(C)=C(C(=O)OCCOC)C1/C=C/c1ccccc1OC -6.58%
COc1ccc(C(=O)COC(=O)c2cccnc2SC)cc1 -0.632%
CCOc1ccc(S(=O)(=O)NNC(=S)Nc2ccc(Br)cc2)cc1 0.555%
CCOC(=O)c1c(NC(C)=O)sc2c1CCC(C=NCCCN(CC)CC)=C2Sc1ccccc1 13%
O=C(c1ccc(Br)cc1)N1CCCC(c2nc(-c3cccs3)no2)C1 (configuration not stated) -37.2%
Cc1[nH]c2ccccc2c1CN1CCN(c2ccccn2)CC1 -15.3%
CCOc1ccc(NC(=O)C2CC(=O)N3CCCN=C3S2)cc1 (configuration not stated) -13.2%
CCOC(=O)c1nnc(-c2ccccc2)nc1Sc1ccccc1Cl -101%
CCC(NC(=O)/C(=C\c1ccc2c(c1)OCO2)NC(C)=O)C(=O)O (configuration not stated) -1.08%
Cc1cc(NC(=O)CSc2nc3c(cc2C#N)CCC3)no1 -57.8%
Cc1nonc1C1CCCN1Cc1cn[nH]c1-c1ccc(-c2ccccc2)cc1 (configuration not stated) -16.4%
Cc1ccc2c(CN3CCN(S(=O)(=O)/C=C/c4ccccc4)CC3)cc(=O)oc2c1 -1.07%
O=C1C2CCCCC2C(=O)N1Cc1ccccc1 (configuration not stated) -6.54%
CC(C)C(C)N(Cc1ccc(C(=O)O)cc1)C(=O)c1ccc2ccccc2n1 (configuration not stated) -7.06%
O=C(Nc1ccn(Cc2ccccc2F)n1)c1ccc(COc2ccc(Cl)cc2Cl)o1 -41.2%
Cn1c(CN2CCN(c3ccc(Cl)cc3)CC2)nc2ccccc21 7.35%
Brc1ccc(CSc2nnc(-c3ccccn3)n2Cc2ccco2)cc1 -64.8%
CSc1nc(S(=O)(=O)c2ccc(C)cc2)c(Cl)s1 4.27%
COc1ccc(CCNCc2cc(C)n(-c3ccc(OC)cc3)c2C)cc1 -9.47%
Cc1cc(C(=O)N/N=C/c2ccc([N+](=O)[O-])s2)c2ccccc2n1 -39.8%
Clc1ccc(-n2cc(COCc3ccccc3)nn2)cc1 -82.4%
COc1ccc(Cl)cc1N(CC(=O)Nc1ccccc1SC)S(C)(=O)=O 5.09%
COc1ccc(OC)c(S(=O)(=O)Nc2ccccc2O)c1 -3.47%
CCOC(=O)/C=C/C(=O)OCC(=O)NC(c1ccccc1)c1ccccc1 -43.9%
Cc1onc(-c2ccccc2)c1C(=O)N/N=C/c1cccc(O)c1 -6.78%
C=CCc1ccc(OCC(O)CO)c(OC)c1 (configuration not stated) -2.53%
NC(=O)c1ccc(NC(=O)CC23CC4CC(CC(Br)(C4)C2)C3)cc1 2.54%
Cc1cccn2c(=O)nc(SCC(=O)N3N=C(c4cccs4)CC3c3ccc(F)cc3)nc12 (configuration not stated) -21.7%
O=C(NNc1c(F)c(F)cc(F)c1F)c1ccc(Cl)nc1 7.76%
CCOc1ccc(CN(C)CC(O)COC(c2ccc(OC)cc2)c2ccc(OC)cc2)cc1 (configuration not stated) -94%
O=C(/C(=N/N=C/c1ccc(O)c(O)c1)c1ccccc1)c1ccccc1 -87.1%
Cc1ccc(Cl)c2c1=NC(=O)C=2c1[nH]c(=S)[nH]c1O -16.3%
Cc1ccc(N(Cc2ccc(C(=O)Nc3ccccc3C(=O)NCc3ccco3)cc2)S(C)(=O)=O)cc1C -8.84%
CC(C)=C1C2CCC1C1C(=O)N(c3nc(-c4ccccc4)c(C)s3)C(=O)C21 (configuration not stated) -19.2%
COc1ccc(CCNC(=O)C2CCCN(Cc3nc(-c4ccccc4C)oc3C)C2)cc1OC (configuration not stated) -12.3%
O=C1[C@@H]2Cc3c([nH]c4ccccc34)C(c3ccc([N+](=O)[O-])cc3)N2C(=O)CN1C1CC1 (some centres not stated) -1.65%
CC(=O)c1ccc(N=C2C(=O)Nc3ccccc32)cc1 10.8%
Cc1ccc(-c2[nH]c3ccccc3c2C(C[N+](=O)[O-])c2ccco2)cc1 (configuration not stated) -25.2%
Cc1cc(Sc2nnc(N)s2)c2ccccc2n1 -101%
COC(=O)Nc1ccc(S(=O)(=O)N2CCC(C(=O)N3CCCC(C)C3)CC2)cc1 (configuration not stated) 8.64%
CC12CN(C(=S)Nc3ccccc3)CC(C)(CN(C(=S)Nc3ccccc3)C1)C2=O 5.01%
COc1ccccc1C(=O)NCCCNC(=O)c1ccccn1 1.6%
NCCCCCc1nnc(SC/C=C/c2ccccc2)o1 -5.43%
COc1cc(-c2nnc(SC/C=C/c3ccccc3)n2N)cc(OC)c1OC -22.3%
COc1cccc(-c2c(C(=O)N/N=C(\C)c3ccc(Cl)s3)nnn2-c2nonc2N)c1 -28.4%
C=C(C)Cn1c(SCC(=O)O)nnc1-c1ccc(OC)cc1 -2.32%
CC(=O)COc1cccc2ccc(/C=C/c3ccc(Br)s3)nc12 1.39%
Cc1[nH]n(-c2ccccc2)c(=O)c1C(C[N+](=O)[O-])c1ccc(F)cc1 (configuration not stated) -47.7%
S=c1[nH]nc(-c2cc(-c3ccccc3)n[nH]2)n1/N=C/C(Br)=C/c1ccccc1 -108%
C=CCn1c(C2CCCCC2)n[nH]c1=S -1.72%
COc1ccc2cc(S(=O)(=O)N3CCCCC3)ccc2c1S(=O)(=O)N1CCCCC1 -15.5%
CCOC(=O)COc1ccc(/C=C2/SC(=Nc3ccccc3)N(Cc3cccnc3)C2=O)cc1OC -37.4%
CCCCc1nnc(NC(=O)C(C)Sc2nc(C)cc(=O)[nH]2)s1 (configuration not stated) 2.97%
CCn1c(CNC(C)=O)nnc1SCC(=O)c1ccc(Br)cc1 -12% [at 12 µM]
COc1ccc(C(CCNCc2ccccc2)c2ccc(F)cc2)cc1 (configuration not stated) -7.83%
Nc1cnn(Cc2ccc(F)cc2)c1 -9.5%
CC1=CC(C)(C)Nc2ccc(OC(=O)C(Cc3ccccc3)N3C(=O)c4ccccc4C3=O)cc21 (configuration not stated) -75.7%
CCOc1ncccc1C(=O)N(C)CC1COc2ccccc2O1 (configuration not stated) 4.02%
O=C(CCCN1C(=O)c2cccc3cccc(c23)C1=O)Nc1ccon1 9.55%
CCN(CC)CCOc1ccc(/C(=C(/Cl)c2ccccc2)c2ccccc2)cc1 -59%
CCCCN(C)C(=O)C1CCC(CNS(=O)(=O)c2ccc3c(c2)CC(C)N3C(=O)C2CC2)CC1 (configuration not stated) -24.4%
Brc1ccc2c(c1)C(c1cccnc1)=NNC(c1cccs1)=N2 -23.4%
Cc1ccc(-n2c(C)cc(C(=O)COc3c(CO)cc(F)cc3CO)c2C)cc1C -13%
Cc1c(NC(=O)CSc2nnc3c4ccccc4n(CCc4ccccc4)c3n2)c(=O)n(-c2ccccc2)n1C -30.7%
CC(=O)Nc1ccc(N2C(=O)C3C4CC(=O)C(c5ccccc54)C3C2=O)cc1 (configuration not stated) -4.5%
O=c1[nH]c(CSc2ccccn2)nc2c1oc1ccccc12 -99.2%
C=CCn1c(COc2ccc(CC)cc2)nnc1SC/C(O)=C(\C#N)c1nc2ccccc2[nH]1 -17.9%
S=C(NCCSCc1ccc(Cl)c(Cl)c1)Nc1ccccc1 -55.3%
O=C(CSC1=NCCN1)Nc1cccc(C(F)(F)F)c1 -21.6%
CC1(C)CC(=O)C2=C(C1)N1C(=C(C#N)C2c2ccc(Cl)cc2)N=C(N)c2ccccc21 (configuration not stated) -53.2% [at 12 µM]
O=C(CNS(=O)(=O)c1ccc(Br)s1)NCc1ccccc1 0.286%
Cc1ccc(CNC(=O)Cn2ccc3ccccc3c2=O)o1 10.8%
CNC(=O)N(O)C1N(/N=C/c2c(F)cccc2Cl)C(=S)SC1(C)C (configuration not stated) -5.57%
FC(F)(F)c1ccc(Sc2nnc(-c3cccs3)n2CC2CCCO2)nc1 (configuration not stated) 5.38%
Clc1ccc(CCNc2nc3ccccc3n3nnnc23)cc1 -11.4%
O=C(Nc1cccc(Cl)c1)N1CCC(CO)(CCOc2ccccc2)CC1 6.61%
COc1ccc(/C=C/C(=O)c2ccc(O)cc2)cc1COc1ccc(F)cc1 -71.3%
Oc1cc(-c2ccccc2)c2ccccc2c1 -26.3%
Cc1nc2cc3nc(C(F)(F)F)[nH]c3cc2[nH]1 -1.68%
COc1ccccc1CCC(=O)OCC(=O)Nc1c(Br)cc(C)cc1Br -11.2%
O=C(NCCc1ccc(O)c(O)c1)C1COc2ccccc2O1 (configuration not stated) -31.9%
CC(NC(=O)c1ccc(C(C)(C)C)cc1)C(c1cccs1)N1CCOCC1 (configuration not stated) 3.38%
CCNC(=O)C(=O)NCc1ccncc1 -12.5%
CCn1cnc2c1c(=O)n(Cc1nnc3n1-c1ccccc1SC3)c(=O)n2Cc1ccccc1 -8.97%
N#Cc1cc(Cl)c(NCC2CCCO2)cc1C#N (configuration not stated) -8.57%
Cc1ccc(S(=O)(=O)NNC(=O)c2sc3nc(C)cc(C)c3c2-n2cccc2)cc1 -31.5%
Clc1ccc(CO/N=C/c2c(-c3ccccc3)nc3n2CCS3)c(Cl)c1 -67.9%
Cc1ccc(-c2nc3ccccc3[nH]2)cc1NC(=O)c1ccc2c(c1)OCO2 3.91%
COc1cccc(NC=C2C(=O)OC3(CCCCC3)OC2=O)c1 -0.84%
Cc1sc2nc(CSc3cccc(C(F)(F)F)c3)[nH]c(=O)c2c1C -6.05%
COc1ccc(N2C(=O)CC(Sc3nnnn3-c3ccc(F)cc3)C2=O)cc1 (configuration not stated) -104%
CC(C(=O)Nc1ccccc1Br)N1c2cccc3cccc(c23)S1(=O)=O (configuration not stated) -32.6%
CC(=O)c1ccc(N2CCN(C(=O)c3n[nH]c4ccccc34)CC2)cc1 -5.87%
Cc1ccc(C(=O)Cn2nnc(-c3ccccc3-n3cnnn3)n2)cc1 7.09%
COc1ccccc1NC(=O)C1=C(C)NC2=C(C(=O)CC(c3ccc(OC)c(OC)c3)C2)C1c1coc2ccccc2c1=O (configuration not stated) -44.2%
Cc1ccc(S(=O)(=O)N(C)c2ccc(C)c([N+](=O)[O-])c2)cc1 0.076%
CCOC(=O)C1=C(C)Nc2nc3ccccc3n2C1c1ccncc1 (configuration not stated) 1.53%
COc1ccc(NC(=O)C(NCC(C)C)c2ccccc2)cc1Cl (configuration not stated) -0.667%
O=S(=O)(c1ccc(-n2cnnn2)cc1)N1CCNCC1 -0.865%
CCCCCCCCCCCC(=O)c1c(O)cccc1O -66.3%
